# Results filed as inconclusive are left out. The source made the active and inactive calls. Calls come from the whole dose curve; as a rule, active = well fitted curve in the direction sought with a large enough effect; inconclusive = small, poorly fitted or top-dose-only effect, or another doubt; inactive = no such curve, though single readings can be large; an effect the other way counts as inactive or inconclusive.
# What was measured:
# [1] = molecular target: Glutathione peroxidase 1 (Homo sapiens) (UniProt P07203); experiment: Primary qHTS Assay for Inhibitors of Recombinant Selenoprotein Glutathione Peroxidase 1 (GPX1) (AID 1845191); note: nearly all actives have a fitted effect of over 65% in size
# Method in brief: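 GR-coupled readout: NADPH consumption tracked by fluorescence, ex 340/em 450 nm, at t=0 and after 15 min at RT. Final mix 10 nM GPX1, 1 mM GSH, 0.5 mM CHP, 0.5 mM NADPH, 100 nM GR, 0.01% BSA, following 30 min enzyme–compound preincubation.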
# [2] = molecular target: Phospholipid hydroperoxide glutathione peroxidase GPX4 (Homo sapiens) (UniProt P36969); experiment: Primary qHTS Assay for Inhibitors of Recombinant Selenoprotein Glutathione Peroxidase 4 (GPX4) (AID 1845192); note: nearly all actives have a fitted effect of over 65% in size
# Method in brief: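 Steps: GPX4 plus compound, 30 min RT; add GR/GSH/NADPH master mix; start with cumene hydroperoxide; read 340/450 nm fluorescence at 0 and 15 min. Finals were 200 nM GPX4, 1 mM GSH, 0.5 mM CHP, 0.5 mM NADPH, 100 nM GR.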
# [3] = Quantitative High-Throughput drug screen in 47 multiple myeloma cell lines against the NCATS MIPE library collection: Delta47_JCRB cell viability assay (AID 1918925; note: nearly all actives have a fitted effect of over 45% in size; note: potency is the fitted concentration of half-maximal effect)
# Method in brief: (§1)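 CellTiter-Glo luminescence (ATP) after 48 h compound exposure, 37C/5% CO2; 500 cells/well; MIPE 4.0 approved/investigational drugs pinned in; DMSO = 100%, media only = 0% viability.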
# [4] = Quantitative High-Throughput drug screen in 47 multiple myeloma cell lines against the NCATS MIPE library collection: EJM_DSMZ cell viability assay (AID 1918926; note: nearly all actives have a fitted effect of over 30% in size; note: potency is the fitted concentration of half-maximal effect)
# Method in brief: as §1
# [5] = Quantitative High-Throughput drug screen in 47 multiple myeloma cell lines against the NCATS MIPE library collection: AMO1_DSMZ cell viability assay (AID 1918927; note: nearly all actives have a fitted effect of over 30% in size; note: potency is the fitted concentration of half-maximal effect)
# Method in brief: as §1
# [6] = Quantitative High-Throughput drug screen in 47 multiple myeloma cell lines against the NCATS MIPE library collection: ARD_JJKsccE7 cell viability assay (AID 1918929; note: potency is the fitted concentration of half-maximal effect)
# Method in brief: as §1
# [7] = Quantitative High-Throughput drug screen in 47 multiple myeloma cell lines against the NCATS MIPE library collection: Karpas620_DSMZ cell viability assay (AID 1918959); note: nearly all actives have a fitted effect of over 30% in size; note: potency is the fitted concentration of half-maximal effect
# Method in brief: (§2)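 We plated 500 myeloma cells per well, pinned in MIPE 4.0 compounds, and incubated for 48 hours at 37C. ATP was then quantified with CellTiter-Glo, with DMSO and media-only wells defining 100% and 0%.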
# [8] = Quantitative High-Throughput drug screen in 47 multiple myeloma cell lines against the NCATS MIPE library collection: KMM1_JCRB cell viability assay (AID 1918960); note: nearly all actives have a fitted effect of over 30% in size; note: potency is the fitted concentration of half-maximal effect
# Method in brief: (§3)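 500 cells/well; MIPE 4.0 library pinned in; 48 h, 37 °C, 5% CO2; CellTiter-Glo ATP luminescence. Controls: DMSO = 100% viability, medium only = 0%.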
# [9] = Quantitative High-Throughput drug screen in 47 multiple myeloma cell lines against the NCATS MIPE library collection: Karpas417_ECACC cell viability assay (AID 1918961); conditions: Karpas417 myeloma viability, CellTiter-Glo ATP luminescence, 48 h; viability (% of DMSO): at 45.8 µM (top of the series); note: potency is the fitted concentration of half-maximal effect
# Method in brief: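 Viability readout: CellTiter-Glo luminescence following 5 min room-temperature incubation with reagent. Prior exposure: 48 h, 37C, humidified 5% CO2, 500 cells per well.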
# [10] = Quantitative High-Throughput drug screen in 47 multiple myeloma cell lines against the NCATS MIPE library collection: KHM11_PLB cell viability assay (AID 1918962); note: nearly all actives have a fitted effect of over 35% in size; note: potency is the fitted concentration of half-maximal effect
# Method in brief: as §2
# [11] = Quantitative High-Throughput drug screen in 47 multiple myeloma cell lines against the NCATS MIPE library collection: JIM3_ECACC cell viability assay (AID 1918963; note: nearly all actives have a fitted effect of over 35% in size; note: potency is the fitted concentration of half-maximal effect)
# Method in brief: as §2
# [12] = Quantitative High-Throughput drug screen in 47 multiple myeloma cell lines against the NCATS MIPE library collection: JIM1_ECACC cell viability assay (AID 1918964; note: potency is the fitted concentration of half-maximal effect)
# Method in brief: as §1
# [13] = Quantitative High-Throughput drug screen in 47 multiple myeloma cell lines against the NCATS MIPE library collection: ARP1_JJKsccF8 cell viability assay (AID 1918928; note: potency is the fitted concentration of half-maximal effect; nearly all actives have a fitted effect of over 40% in size)
# Method in brief: as §3
# [14] = Quantitative High-Throughput drug screen in 47 multiple myeloma cell lines against the NCATS MIPE library collection: FR4_PLB cell viability assay (AID 1918924; note: potency is the fitted concentration of half-maximal effect; nearly all actives have a fitted effect of over 35% in size)
# Method in brief: as §2
# Phospholipid hydroperoxide glutathione peroxidase GPX4 (Homo sapiens), sequence (P36969 whole entry, looked up): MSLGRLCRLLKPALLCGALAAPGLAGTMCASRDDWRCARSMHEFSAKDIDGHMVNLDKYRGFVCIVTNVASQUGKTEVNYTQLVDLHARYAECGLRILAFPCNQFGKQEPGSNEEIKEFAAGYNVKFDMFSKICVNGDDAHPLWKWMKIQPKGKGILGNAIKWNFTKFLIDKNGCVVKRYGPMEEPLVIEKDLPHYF
# Glutathione peroxidase 1 (Homo sapiens), sequence (P07203 whole entry, looked up): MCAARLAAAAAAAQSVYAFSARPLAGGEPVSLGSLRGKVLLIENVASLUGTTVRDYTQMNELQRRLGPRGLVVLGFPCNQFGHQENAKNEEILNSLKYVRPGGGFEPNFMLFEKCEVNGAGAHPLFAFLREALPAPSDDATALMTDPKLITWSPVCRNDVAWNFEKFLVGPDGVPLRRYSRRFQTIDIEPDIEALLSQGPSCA
SMILES,Potency [1],Potency [2],Potency [3],Potency [4],Potency [5],Potency [6],Potency [7],Potency [8],Potency [9],Potency [10],Potency [11],Potency [12],Potency [13],outcome [1],outcome [2],Potency [14]
N#Cc1cc(NC(=O)Nc2nnc(-c3ccncc3)s2)ccc1-c1cn[nH]c1,inactive,inactive,inactive,inactive,inactive,inactive,inactive,inactive,inactive,inactive,inactive,inactive,,,,
CC1(C)O[C@@H]2C[C@H]3[C@@H]4CCC5=CC(=O)C=C[C@]5(C)[C@@H]4[C@@H](O)C[C@]3(C)[C@]2(C(=O)CO)O1,inactive,inactive,,inactive,,5.3 nM (active),,,,,inactive,,37.2 nM (active),,,
CC(C=CC=C(C)C=CC1=C(C)CCCC1(C)C)=CC=CC=C(C)C=CC=C(C)C=CC1=C(C)CCCC1(C)C,,,,6620 nM (active),20900 nM (active),20900 nM (active),20900 nM (active),inactive,9350 nM (active),,inactive,,,inactive [at 0.4 µM],inactive [at 0.409 µM],
CCNC(=O)Nc1ccc(-c2nc3c(c(N4CCOC[C@H]4C)n2)CCN(C2COC2)C3)cc1,,,743 nM (active),7430 nM (active),1320 nM (active),1050 nM (active),16600 nM (active),332 nM (active),83.3 nM (active),469 nM (active),,132 nM (active),743 nM (active),,,935 nM (active)
CC(C)Oc1ccc(C(=O)N[C@H](CNC(=O)CN(C)C)Cc2ccc(-c3cn4cccc([C@H](C)O)c4n3)cc2)cc1Cl,inactive,,,,332 nM (active),264 nM (active),187 nM (active),209 nM (active),inactive,,209 nM (active),,935 nM (active),,,148 nM (active)
C[C@H](NC(=O)C(C#N)=Cc1cccc(Br)n1)c1ccccc1,,,2090 nM (active),1660 nM (active),13200 nM (active),11800 nM (active),11800 nM (active),10500 nM (active),,2090 nM (active),2090 nM (active),,5900 nM (active),,,3720 nM (active)
O=C1NC(=O)C(=Cc2ccc3nccc(-c4ccncc4)c3c2)S1,,,33.2 nM (active),662 nM (active),372 nM (active),118 nM (active),296 nM (active),132 nM (active),,46.9 nM (active),,29.6 nM (active),83.3 nM (active),,,332 nM (active)
NC(=O)c1ncn([C@@H]2O[C@H](CO)[C@@H](O)[C@@H]2O)c1O,,,inactive,inactive,inactive,inactive,inactive,inactive,,,inactive,,13200 nM (active),,,18700 nM (active)
CNC(=O)Nc1ccc(-c2nc(N3CC4CCC(C3)O4)c3cnn(C4CCC5(CC4)OCCO5)c3n2)cc1,inactive,,,3320 nM (active),16.6 nM (active),,,,6.6 nM (active),,418 nM (active),,,,,
CN[C@@H]1C[C@H]2O[C@@](C)([C@H]1OC)n1c3ccccc3c3c4c(c5c6ccccc6n2c5c31)C(=O)N[C@H]4O,,,46.9 nM (active),526 nM (active),332 nM (active),148 nM (active),590 nM (active),,,29.6 nM (active),148 nM (active),,833 nM (active),,,2090 nM (active)
CCC(C=C[C@@H]1OC(=O)C=C[C@H]1C)=C[C@H](C)CC=CC(C)=C[C@@H](C)C(=O)[C@@H](C)[C@H](O)[C@@H](C)CC(C)=CC(=O)O,,,22 nM (active),27.7 nM (active),34.9 nM (active),34.9 nM (active),12.4 nM (active),22 nM (active),,43.9 nM (active),,15.6 nM (active),27.7 nM (active),,,31.1 nM (active)
C#CCC(Cc1cnc2nc(N)nc(N)c2n1)c1ccc(C(=O)N[C@@H](CCC(=O)O)C(=O)O)cc1 (stereo not given in full),inactive,,inactive,,inactive,,inactive,,inactive,,,inactive,,,,
CC(=O)[C@]1(O)Cc2c(O)c3c(c(O)c2[C@@H](O[C@H]2C[C@H](N)[C@@H](O)[C@H](C)O2)C1)C(=O)c1ccccc1C3=O,,,105 nM (active),118 nM (active),833 nM (active),3320 nM (active),2090 nM (active),2350 nM (active),2350 nM (active),296 nM (active),264 nM (active),1180 nM (active),264 nM (active),,,469 nM (active)
COc1cc(C(=O)NC2CCN(C)CC2)ccc1Nc1ncc2c(n1)N(C1CCCC1)CCC(=O)N2C(C)C,,inactive,14800 nM (active),16600 nM (active),9350 nM (active),18700 nM (active),23500 nM (active),16600 nM (active),13200 nM (active),14800 nM (active),20900 nM (active),5900 nM (active),29600 nM (active),,,
O=C(Nc1nnc(-c2ccco2)o1)c1cc(-c2ccccc2)nc2ccccc12,inactive,,,,9350 nM (active),18700 nM (active),20900 nM (active),14800 nM (active),23500 nM (active),,,18700 nM (active),,,,23500 nM (active)
Nc1ncn([C@@H]2O[C@H](CO)[C@@H](O)[C@@H]2O)c(=O)n1,,,3320 nM (active),13200 nM (active),1480 nM (active),2350 nM (active),4690 nM (active),1180 nM (active),9350 nM (active),14800 nM (active),4690 nM (active),1480 nM (active),5260 nM (active),,,4690 nM (active)
